What all share (assay): protein-binding microarray (PBM); PBM: ~300 nM protein, 6 mM HEPES pH 7.8, 80 mM KCl, 0.5 mM EDTA, 0.5 mM EGTA, 6% glycerol, 35 ng/ul poly-dIdC, 1% milk, 1 h, room temperature; Ap Aiptasia and Nv Nematostella (sea anemones) / Co Capsaspora / Aq Amphimedon (sponge) / Dm Drosophila / Hu human; RHD is the Rel homology domain; high values mean tight binding
Common to all, as to conditions: dsDNA, one strand shown

One test has as its target T1, GST-Ap-NF-kB RHD (Exaiptasia pallida (Aiptasia), UniProt A0A913YAJ5 2-422).
T1 sequence: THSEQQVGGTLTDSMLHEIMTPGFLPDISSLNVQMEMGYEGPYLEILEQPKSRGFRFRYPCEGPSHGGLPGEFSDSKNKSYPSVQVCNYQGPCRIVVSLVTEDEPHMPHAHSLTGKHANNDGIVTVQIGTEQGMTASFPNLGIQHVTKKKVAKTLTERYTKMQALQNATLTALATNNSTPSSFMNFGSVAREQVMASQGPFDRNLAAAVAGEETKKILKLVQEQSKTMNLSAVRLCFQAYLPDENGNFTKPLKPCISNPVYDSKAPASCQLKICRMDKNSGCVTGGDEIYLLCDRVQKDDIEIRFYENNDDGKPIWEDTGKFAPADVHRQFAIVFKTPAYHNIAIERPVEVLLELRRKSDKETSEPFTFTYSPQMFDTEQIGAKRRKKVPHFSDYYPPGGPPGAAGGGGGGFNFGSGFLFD

Test [1] addresses T2, GST-Nv-NF-kB (Cys allele) (Nematostella vectensis, UniProt E5G601 2-411).
T2 sequence: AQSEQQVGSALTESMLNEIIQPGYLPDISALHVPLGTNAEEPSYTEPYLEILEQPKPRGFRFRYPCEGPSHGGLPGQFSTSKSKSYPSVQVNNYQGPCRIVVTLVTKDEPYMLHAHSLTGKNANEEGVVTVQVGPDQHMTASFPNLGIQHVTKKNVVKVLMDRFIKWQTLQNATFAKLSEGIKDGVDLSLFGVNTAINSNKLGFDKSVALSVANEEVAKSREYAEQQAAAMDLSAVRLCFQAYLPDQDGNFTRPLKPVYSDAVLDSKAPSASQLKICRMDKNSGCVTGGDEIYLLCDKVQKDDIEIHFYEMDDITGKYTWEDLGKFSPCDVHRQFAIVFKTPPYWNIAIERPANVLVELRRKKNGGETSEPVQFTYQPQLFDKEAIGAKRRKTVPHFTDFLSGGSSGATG

In test [2] the target is T3, GST-Nv-NF-kB (Ser allele) (Nematostella vectensis, UniProt A7UNT2 2-411).
T3 sequence: T2 sequence with Q21R, C66S, S207N, E215Q, V217A, E225K, A268E, D399E

Another test deals with T4, GST-Co-NF-kB (Capsaspora owczarzaki, UniProt F1ARL5 200-546).
T4 sequence: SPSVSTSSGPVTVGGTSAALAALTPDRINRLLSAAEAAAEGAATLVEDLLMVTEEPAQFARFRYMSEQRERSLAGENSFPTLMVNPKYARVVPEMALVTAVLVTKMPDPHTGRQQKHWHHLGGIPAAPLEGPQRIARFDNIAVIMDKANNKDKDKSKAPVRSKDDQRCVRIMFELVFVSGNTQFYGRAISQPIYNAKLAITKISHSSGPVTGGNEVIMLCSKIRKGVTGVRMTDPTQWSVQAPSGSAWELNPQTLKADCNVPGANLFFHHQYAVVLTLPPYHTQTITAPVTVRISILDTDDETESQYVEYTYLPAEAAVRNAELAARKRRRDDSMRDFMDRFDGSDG

For a further test, the target named is T5, GST-Dm-Relish (Drosophila melanogaster, UniProt Q94527 99-473).
T5 sequence: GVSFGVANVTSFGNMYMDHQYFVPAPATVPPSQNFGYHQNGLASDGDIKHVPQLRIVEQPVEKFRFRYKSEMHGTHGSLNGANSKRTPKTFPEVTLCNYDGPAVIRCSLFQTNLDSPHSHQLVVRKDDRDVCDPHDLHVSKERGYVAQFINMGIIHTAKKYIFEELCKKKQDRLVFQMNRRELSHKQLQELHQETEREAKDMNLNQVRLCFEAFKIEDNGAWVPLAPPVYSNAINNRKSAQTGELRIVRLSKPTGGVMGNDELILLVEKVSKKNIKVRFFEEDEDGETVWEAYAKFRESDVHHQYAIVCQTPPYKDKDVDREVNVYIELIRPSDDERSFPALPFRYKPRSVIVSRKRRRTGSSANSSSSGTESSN

The target in a further test is T6, GST-Aq-NF-kB (Amphimedon queenslandica, UniProt A9Y5G7 2-389).
T6 sequence: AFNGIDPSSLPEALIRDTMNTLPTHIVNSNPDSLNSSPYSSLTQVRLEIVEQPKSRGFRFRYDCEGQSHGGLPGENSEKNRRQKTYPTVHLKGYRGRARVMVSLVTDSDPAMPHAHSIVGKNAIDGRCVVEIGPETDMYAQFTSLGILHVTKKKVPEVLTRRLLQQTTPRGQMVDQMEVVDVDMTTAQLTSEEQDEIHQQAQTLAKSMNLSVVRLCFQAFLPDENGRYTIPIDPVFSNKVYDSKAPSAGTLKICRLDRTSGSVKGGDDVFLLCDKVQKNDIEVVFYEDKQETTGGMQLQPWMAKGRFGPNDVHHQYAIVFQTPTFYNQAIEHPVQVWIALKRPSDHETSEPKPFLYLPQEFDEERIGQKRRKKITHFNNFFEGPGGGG

Another test has as its target GST-Hu-p50 (Homo sapiens, UniProt P19838 7-356).

Substitutions are numbered along the chain they refer to.

Chain of GST-Hu-p50 (P19838 7-356): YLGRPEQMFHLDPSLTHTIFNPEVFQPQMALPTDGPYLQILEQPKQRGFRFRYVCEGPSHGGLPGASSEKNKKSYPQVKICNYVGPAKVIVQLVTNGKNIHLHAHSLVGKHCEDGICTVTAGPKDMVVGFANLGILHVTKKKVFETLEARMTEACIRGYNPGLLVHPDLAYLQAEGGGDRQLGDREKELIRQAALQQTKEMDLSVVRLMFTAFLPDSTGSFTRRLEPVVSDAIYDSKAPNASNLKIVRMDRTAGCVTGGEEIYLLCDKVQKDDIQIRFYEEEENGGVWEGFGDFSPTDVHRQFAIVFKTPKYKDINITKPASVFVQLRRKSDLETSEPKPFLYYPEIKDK

As for “CCGATTAACATCAGGGAATATACTGATGTTAATCGGGTCTTGATTCGCTTGACGCTGCTG”, the binding signal with GST-Ap-NF-kB RHD amounted to 3.5 z-score; in test [1], 3.81 z-score; in test [2], 4.1 z-score; with GST-Co-NF-kB it was 3.18 z-score; with GST-Dm-Relish, 4.01 z-score; with GST-Aq-NF-kB, 4.33 z-score. The sequence further yielded a binding signal with GST-Hu-p50 of 2.3 z-score.
As for “CCGATTAACATCACCCTCCCCCCTGATGTTAATCGGGTCTTGATTCGCTTGACGCTGCTG”, the binding signal with GST-Ap-NF-kB RHD was 4.55 z-score; in test [1], 4.25 z-score; in test [2] it was 4.55 z-score; in the test with GST-Co-NF-kB it was 6.06 z-score; with GST-Dm-Relish, 3.66 z-score; with GST-Aq-NF-kB it was 3.9 z-score. Also, in the test with GST-Hu-p50, the binding signal is 4.13 z-score.
As to “CCGATTAACATCAAAATTTCCCGTGATGTTAATCGGGTCTTGATTCGCTTGACGCTGCTG”, the binding signal in the test with GST-Ap-NF-kB RHD worked out at 4.72 z-score; in test [1], 6.89 z-score; in test [2], 6.74 z-score; in the test with GST-Co-NF-kB, 6.32 z-score; in the test with GST-Dm-Relish it was 4.72 z-score; in the test with GST-Aq-NF-kB it was 6.67 z-score. The sequence also had a binding signal in the test with GST-Hu-p50 of 4.8 z-score.
For the sequence “CCGATTAACATCAGTAATCCCCATGATGTTAATCGGGTCTTGATTCGCTTGACGCTGCTG”, the binding signal with GST-Ap-NF-kB RHD was 6.5 z-score; in test [1] it was 5.74 z-score; in test [2], 6.91 z-score; with GST-Co-NF-kB, 3.87 z-score; with GST-Dm-Relish it was 6.04 z-score; with GST-Aq-NF-kB, 4.5 z-score. The binding signal with GST-Hu-p50 was determined as 5.31 z-score.
For the sequence “CCGATTAACATCAGACTTTTCCCTGATGTTAATCGGGTCTTGATTCGCTTGACGCTGCTG”, the binding signal in the test with GST-Ap-NF-kB RHD was 2.88 z-score; in test [1] it was 4.94 z-score; in test [2], 5.24 z-score; in the test with GST-Co-NF-kB, 4.28 z-score; with GST-Dm-Relish, 1.62 z-score; with GST-Aq-NF-kB, 4.8 z-score. In addition, the binding signal with GST-Hu-p50 was 3.13 z-score.
“CCGATTAACATCAAATTATCCCCTGATGTTAATCGGGTCTTGATTCGCTTGACGCTGCTG”: the binding signal in the test with GST-Ap-NF-kB RHD came to 6.03 z-score; in test [1], 6.6 z-score; in test [2], 8.6 z-score; in the test with GST-Co-NF-kB, 6.1 z-score; with GST-Dm-Relish it was 3.57 z-score; with GST-Aq-NF-kB, 5.25 z-score. For the same sequence, the binding signal in the test with GST-Hu-p50 stood at 5.28 z-score.
Regarding “CCGATTAACATCAGGGGAAACACTGATGTTAATCGGGTCTTGATTCGCTTGACGCTGCTG”, the binding signal in the test with GST-Ap-NF-kB RHD turned out to be 6.4 z-score; in test [1], 8.15 z-score; in test [2] it was 9.65 z-score; with GST-Co-NF-kB, 7.63 z-score; in the test with GST-Dm-Relish, 9.02 z-score; with GST-Aq-NF-kB, 7 z-score. Moreover, the binding signal with GST-Hu-p50 came out at 6.08 z-score.
With “CCGATTAACATCAAAAATCCCGGTGATGTTAATCGGGTCTTGATTCGCTTGACGCTGCTG”, the binding signal with GST-Ap-NF-kB RHD worked out at 4.77 z-score; in test [1], 4.4 z-score; in test [2], 4.06 z-score; with GST-Co-NF-kB it was 2.98 z-score; with GST-Dm-Relish, 8.52 z-score; in the test with GST-Aq-NF-kB it was 5.12 z-score. In the test with GST-Hu-p50, this sequence came in with a binding signal of 3.94 z-score.
“CCGATTAACATCAAGTAACCCCCTGATGTTAATCGGGTCTTGATTCGCTTGACGCTGCTG”: the binding signal with GST-Ap-NF-kB RHD was 6.04 z-score; in test [1], 4.44 z-score; in test [2] it was 4.98 z-score; with GST-Co-NF-kB, 3.76 z-score; with GST-Dm-Relish, 6.97 z-score; with GST-Aq-NF-kB it was 5.32 z-score. Also, in the test with GST-Hu-p50, the binding signal was found to be 5.24 z-score.
As to “CCGATTAACATCAGGGGGTTGACTGATGTTAATCGGGTCTTGATTCGCTTGACGCTGCTG”, the binding signal in the test with GST-Ap-NF-kB RHD was 4.64 z-score; in test [1] it was 3.2 z-score; in test [2] it was 3.62 z-score; with GST-Co-NF-kB, 1.93 z-score; with GST-Dm-Relish, 4.51 z-score; with GST-Aq-NF-kB it was 3.95 z-score. In the test with GST-Hu-p50, this sequence had a binding signal of 4.25 z-score.
Take “CCGATTAACATCAAGAATCCCCCTGATGTTAATCGGGTCTTGATTCGCTTGACGCTGCTG”: the binding signal with GST-Ap-NF-kB RHD came out at 9.83 z-score; in test [1], 9.82 z-score; in test [2], 10.5 z-score; with GST-Co-NF-kB, 6.36 z-score; with GST-Dm-Relish it was 9.1 z-score; in the test with GST-Aq-NF-kB it was 7.61 z-score. The binding signal with GST-Hu-p50 is 7.83 z-score.
In the case of “CCGATTAACATCACTGGATTCCCTGATGTTAATCGGGTCTTGATTCGCTTGACGCTGCTG”, the binding signal was 3.07 z-score with GST-Ap-NF-kB RHD; 2.76 z-score in test [1]; 3.56 z-score in test [2]; 2.61 z-score with GST-Co-NF-kB; 4.48 z-score with GST-Dm-Relish; 2.82 z-score with GST-Aq-NF-kB. The same sequence had a binding signal with GST-Hu-p50 of 1.36 z-score.
